Assay outcomes: PubChem, several laboratories
CendR NRP1 mod: alters CendR peptide binding to human NRP-1; FAM-RPARPAR peptide binding to NRP-1, fluorescence polarization; AID 602438; O14786; 360,000 compounds, 0.85% hits; inhibition, % at 25 µM;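 active = inhibition or corrected inhibition above about 18%, plus a signal ratio from 0.5 to 1.5, limit read from the data, passing the limit was not always enough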
Target sequence (O14786 whole entry, looked up): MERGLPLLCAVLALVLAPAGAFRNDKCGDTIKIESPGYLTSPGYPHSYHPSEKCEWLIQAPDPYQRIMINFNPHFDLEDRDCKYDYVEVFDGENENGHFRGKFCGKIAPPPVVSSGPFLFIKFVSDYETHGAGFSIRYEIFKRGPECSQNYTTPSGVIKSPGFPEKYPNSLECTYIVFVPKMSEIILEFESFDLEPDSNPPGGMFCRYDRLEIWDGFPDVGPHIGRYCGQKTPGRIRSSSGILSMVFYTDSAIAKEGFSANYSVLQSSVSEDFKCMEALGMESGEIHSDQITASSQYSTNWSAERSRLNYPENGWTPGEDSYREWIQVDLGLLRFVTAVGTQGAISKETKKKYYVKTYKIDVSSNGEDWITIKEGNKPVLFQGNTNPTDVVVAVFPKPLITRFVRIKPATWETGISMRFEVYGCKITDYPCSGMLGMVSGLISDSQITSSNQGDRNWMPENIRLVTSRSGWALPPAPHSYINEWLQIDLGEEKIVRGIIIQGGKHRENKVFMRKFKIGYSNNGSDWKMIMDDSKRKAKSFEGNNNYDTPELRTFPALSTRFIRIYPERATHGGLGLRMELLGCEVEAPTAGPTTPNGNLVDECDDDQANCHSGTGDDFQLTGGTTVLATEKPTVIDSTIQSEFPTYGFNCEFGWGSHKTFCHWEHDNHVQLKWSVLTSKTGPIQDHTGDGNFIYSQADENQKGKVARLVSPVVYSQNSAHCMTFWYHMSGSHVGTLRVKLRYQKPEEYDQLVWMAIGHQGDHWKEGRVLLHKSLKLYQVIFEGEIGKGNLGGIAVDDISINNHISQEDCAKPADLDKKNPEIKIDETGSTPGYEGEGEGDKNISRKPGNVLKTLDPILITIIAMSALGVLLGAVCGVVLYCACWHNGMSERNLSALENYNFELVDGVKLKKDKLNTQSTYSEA
F508del corr: CFTR F508del correction in bronchial cells. CFBE cells, YFP halide quenching; stimulated with forskolin plus potentiator P3; % fluorescence drop versus neutral controls. activity (quench increase), % at 7.58 µM. 350,000 compounds, 0.36% hits. AID 720511;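 active = mean added fluorescence quench of at least 8% versus neutral control, with both replicates also reaching 8%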;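 also: cells transiently co-express mutant CFTR-F508del with the halide-sensitive YFP; corrector assay measuring rescue of mutant channel to the surface after 24 h compound exposure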
ATG4B inh: ATG4B (human) cysteine protease inhibition. Q9Y4P1. ATG4B cleavage of LC3-PLA2, NBD-HPC fluorescence, 1 h. inhibition, % at 8.33 µM. 340,000 compounds, 0.51% hits; in the data active = inhibition above about 40%
SKN-1 inh: blocks SKN-1 activity in C. elegans; inhibition, % at 21.8 µM; C. elegans VP596 Pgst-4::GFP/RFP ratio, acrylamide-induced, 24 h; 360,000 compounds, 0.49% hits;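 active = interference check ratio from 0.5 to 1.5 plus GFP to RFP signal ratio inhibition reaching or exceeding a fixed threshold, cut at about 30% in these data, passing the limit was not always enough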
MPTP inh: blocks calcium-induced mitochondrial swelling | AID 602449 | isolated mouse mitochondria, Ca2+ swelling absorbance, 30 min | inhibition, % at 10 µM | 360,000 compounds, 1.4% hits;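 active = inhibition of 50% or more, scaled per plate between neutral and stimulator controls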
Rh123 counter: membrane potential counter-screen of mitochondrial pore inhibitors | AID 624504 | isolated mitochondria, Rhodamine 123 fluorescence | inhibition, % at 10 µM | 5,000 compounds, 78% hits | shares compounds with MPTP inh; in the data active = inhibition above about 22%
MPTP abs DR: MPTP inhibition, dose response swelling confirmation | AID 651561 | isolated mitochondria swelling, absorbance | IC50, µM | shares compounds with MPTP inh | 780 compounds, 58% hits; in the data active = IC50 below about 20 µM
MPTP cs DR: counter-screen for mitochondrial permeability transition pore inhibitors, dose response; isolated mitochondria counterscreen, fluorescence read-out; 780 compounds, 49% hits; IC50, µM; shares compounds with MPTP inh; in the data active = IC50 below about 80 µM
Each line names hits and unclear results; the compound was inactive in the other large screens (follow-up assays come after a bar, where shown). A selection: hits, their analogues and other compounds. The true share with any hit is near 2.7%.

CC(C)C#Cc1cnc2c(c1)C(=O)N([C@@H](C)CO)C[C@@H](C)[C@H](CN(C)C(=O)Nc1ccccc1F)O2	none (no result: CendR NRP1 mod, ATG4B inh, SKN-1 inh, MPTP inh)
COc1cccc(NC(=O)N(C)C[C@@H]2Oc3cc(C#CC4(O)CCCC4)ccc3S(=O)(=O)N([C@H](C)CO)C[C@H]2C)c1	none (no result: CendR NRP1 mod, ATG4B inh, SKN-1 inh, MPTP inh)
O=S(=O)(N/N=C1/CC(c2ccccc2)Oc2ccccc21)c1ccc(Br)cc1 (stereo not given)	MPTP inh 76 (no result: F508del corr) | Rh123 counter 85
CCn1c(CNC(=O)COc2ccc(C(C)C)cc2)nnc1SCC(=O)Nc1ccccc1F	none (no result: F508del corr)
O=C(NCc1ccccc1F)Nc1ccc([N+](=O)[O-])cc1	MPTP inh 94 | Rh123 counter 89
CC(C)OC(=O)c1cc(NC(=S)Nc2ccc([N+](=O)[O-])cc2)cc(C(=O)OC(C)C)c1	MPTP inh 97 (no result: F508del corr) | Rh123 counter 100
CCOC(=O)c1nc(NNC(=O)c2ccc([N+](=O)[O-])cc2)sc1C	MPTP inh 78 (no result: F508del corr) | Rh123 counter 67
CCn1c(CNC(=O)COc2ccc(C(C)C)cc2)nnc1SCC(=O)Nc1ccccc1C(C)C	MPTP inh 53 (no result: F508del corr) | Rh123 counter 57
C[C@@H]1CN([C@@H](C)CO)C(=O)c2cc(-c3ccccc3F)cnc2O[C@@H]1CN(C)C(=O)C1CCC1	none (no result: CendR NRP1 mod, ATG4B inh, SKN-1 inh, MPTP inh)
CO[C@@H]1CN(C)C(=O)c2ccc(NC(=O)Nc3ccccc3Cl)cc2OC[C@@H](C)N(C(C)=O)C[C@H]1C	none (no result: CendR NRP1 mod, ATG4B inh, SKN-1 inh, MPTP inh)
COC(=O)c1cc(NC(=O)Nc2cccc(Cl)c2)ccc1Cl	MPTP inh 90 | Rh123 counter 73
Cc1ccc(NC(=S)NNc2ncc(C(F)(F)F)cc2Cl)c(C)c1	none (no result: F508del corr)
FC(F)(F)c1ccc(NC(=S)NCc2ccccc2)cc1	MPTP inh 97 | Rh123 counter 95
O=C(Nc1ccc(Cl)c(Cl)c1)Nc1nccs1	MPTP inh 87 | Rh123 counter 68
O=[N+]([O-])c1cccc(N=Nc2ccc(O)cc2O)c1	MPTP inh 84 | Rh123 counter 73
C[C@@H]1CN([C@H](C)CO)C(=O)c2cc(C#Cc3ccccn3)cnc2O[C@@H]1CN(C)C(=O)CCN1CCCCC1	none (no result: CendR NRP1 mod, ATG4B inh, SKN-1 inh, MPTP inh)
C[C@H](CO)N1C[C@H](C)[C@H](CN(C)Cc2ccc(Cl)c(Cl)c2)Oc2c(NC(=O)CCCCCC(=O)Nc3ccccc3N)cccc2C1=O	none (no result: CendR NRP1 mod, ATG4B inh, SKN-1 inh, MPTP inh)
COc1ccc(NC(=O)Nc2ccc3c(c2)CC(=O)N([C@H](C)CO)C[C@@H](C)[C@@H](CN(C)S(=O)(=O)c2c(C)noc2C)O3)cc1	none (no result: CendR NRP1 mod, ATG4B inh, SKN-1 inh, MPTP inh)
CC(C)(C)N/N=C/c1cc(Cl)cc([N+](=O)[O-])c1O	MPTP inh 93 | Rh123 counter 54
O=C(C[C@@H]1CC[C@@H]2[C@H](COC[C@H](O)CN2S(=O)(=O)c2ccccc2F)O1)N1CCC(Cc2ccccc2)CC1	none (no result: CendR NRP1 mod, ATG4B inh, SKN-1 inh, MPTP inh)
O=C(CSc1nc2ncc(Cl)cc2[nH]1)NCCc1ccc(F)cc1	none
Cc1nn(C)c2ncc(C(=O)c3cc(F)ccc3O)cc12	none (no result: F508del corr)
CN(C)C(=O)c1ccc(-c2ccc3c(c2)[C@@H]2[C@@H](CCN2C(=O)c2ccccn2)[C@H](CO)N3)cc1	none (no result: CendR NRP1 mod, ATG4B inh, SKN-1 inh, MPTP inh)
Cc1ccc(CNc2nc(Cl)c(C#N)s2)cc1	MPTP inh 67.1 | Rh123 counter 76.6
CS(=O)(=O)Nc1ccc2c(c1)[C@H]1C[C@H](CC(=O)NCCN3CCCCC3)O[C@H](CO)[C@H]1O2	none (no result: CendR NRP1 mod, ATG4B inh, SKN-1 inh, MPTP inh)
Cc1cc(Cl)ccc1NC(=S)NCCc1ccc(Cl)cc1	MPTP inh 88 | Rh123 counter 81
C[C@@H]1CCCCO[C@H](CN(C)S(=O)(=O)c2ccc(F)cc2)[C@@H](C)CN([C@@H](C)CO)C(=O)c2cc(NS(=O)(=O)c3ccc(F)cc3)ccc2O1	none (no result: CendR NRP1 mod, ATG4B inh, SKN-1 inh, MPTP inh)
FC(F)(F)c1ccc(N2CCN(c3cc(-c4ccccc4)nc4ncnn34)CC2)nc1	MPTP inh 92 (no result: F508del corr) | Rh123 counter 48
O=C(NCCCCCCOC1=NS(=O)(=O)c2ccccc21)C(=O)Nc1ccccc1	MPTP inh 73.0 (no result: F508del corr) | Rh123 counter 67.8
O=C(Nc1cccc(Cl)c1)Nc1ccon1	none
Cc1nc2ccc(NC(=O)c3cc(S(=O)(=O)N(C)c4ccccc4)ccc3Cl)cc2s1	MPTP inh 107 (no result: F508del corr) | Rh123 counter 84
Cc1onc(-c2ccccc2)c1C(=O)Nc1cc(C(F)(F)F)ccc1N1CCOCC1	none (no result: F508del corr)
Cc1nn(C(C)(C)C)c(C)c1/C=N/OC(=O)Nc1ccc(Cl)c(Cl)c1	MPTP inh 72.8 | Rh123 counter 75.9
CC(=O)c1c(C)[nH]c(C(=O)COc2cc(C)cc(C)c2)c1C	none (no result: F508del corr)
FC(F)(F)Oc1ccc(NC(=S)Nc2ccc(OC(F)(F)F)cc2)cc1	MPTP inh 95.0 | Rh123 counter 71.0
CCOC(=O)C1=C(c2ccccc2)Nc2ncnn2C1c1ccc(C(=O)O)cc1 (stereo not given)	none
CC(C)NC(=O)CC(c1ccccc1)c1cc(Br)ccc1O (stereo not given)	none
C[C@H]1CN([C@@H](C)CO)C(=O)c2cccc(NC(=O)C3CCCCC3)c2O[C@@H]1CN(C)S(=O)(=O)c1cn(C)cn1	none (no result: CendR NRP1 mod, ATG4B inh, SKN-1 inh, MPTP inh)
C[C@H](CO)N1C[C@H](C)[C@H](CN(C)Cc2ccncc2)Oc2ncc(-c3cccc(C#N)c3)cc2C1=O	none (no result: CendR NRP1 mod, ATG4B inh, SKN-1 inh, MPTP inh)
CCC(=O)N1C[C@@H](C)[C@@H](OC)CN(C)C(=O)c2cc(NC(=O)C3CCCCC3)ccc2OC[C@H]1C	none (no result: CendR NRP1 mod, ATG4B inh, SKN-1 inh, MPTP inh)
O=C(CSc1nc2ccccc2s1)NNC(=S)Nc1ccccc1	none
CC1=NN(c2nc(-c3ccc(Cl)cc3)cs2)C(=O)C1	MPTP inh 59.8 (no result: F508del corr) | Rh123 counter inactive | MPTP abs DR 12.6 | MPTP cs DR <2.5
O=C(NCCCSc1ccccc1)c1cc(Br)ccc1O	MPTP inh 75 | Rh123 counter 86
O=C(Nc1ccccc1)Nc1cc(OCC(F)(F)F)cc(OCC(F)(F)F)c1	MPTP inh 77 | Rh123 counter 63
O=C(Nc1cccc(Cl)c1)c1cccc(Oc2ccc([N+](=O)[O-])cc2Cl)c1	MPTP inh 86 | Rh123 counter 97
O=C(Nc1cccc(Cl)c1)Nc1cnccn1	none
Cc1ccc(-c2nc(CSc3nc4ccccc4c(=O)n3C)cs2)cc1	MPTP inh 100 (no result: F508del corr) | Rh123 counter 45
COc1cccc(/C=C2/Sc3ccc(C(=O)NCCN4CCCC4)cc3NC2=O)c1	MPTP inh 55 | Rh123 counter inactive | MPTP abs DR 6 | MPTP cs DR 77
COc1ccc2c3c(n(C)c2c1)[C@H](CO)N(Cc1ccccn1)CC31CN(Cc2ccccn2)C1	none (no result: CendR NRP1 mod, ATG4B inh, SKN-1 inh, MPTP inh)
CCOC(=O)C1=CN(Cc2cccc(Br)c2)S(=O)(=O)N(C)C1C (stereo not given)	none
